Inconclusive results are not listed. Unmarked numbers belong to inactive results. Calls of active or inactive are those of the source. Calls follow the shape of the dose curve; as a rule, active = well fitted inhibition curve with a large enough effect; inconclusive = small, poorly fitted or top-dose-only effect, or effect the other way; inactive = flat fitted curve, though single readings scatter.
Target: Ubiquitin carboxyl-terminal hydrolase 2 (Homo sapiens) (UniProt O75604)
Test: Ub-rhodamine 110 based assay for inhibitors Ubiquitin-specific Protease USP2a; also: nearly all actives have a fitted effect of over 50% in size
Conditions: USP2a Ub-rhodamine110 cleavage, fluorescence; series mostly up to 38.3 µM; activity change, negative = inhibition: at the top concentration
Summary of the method: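 Kinetic fluorescence (485/531 nm) read each minute over 7 min after adding Ub-Rhod110 (150 nM final) to USP2a (5 nM final). The enzyme had 30 min RT exposure to compounds beforehand in Tris pH 8.0 buffer with CaCl2, CHAPS and beta-ME.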
% is scaled to controls: 0 for no effect and ±100 for the full control effect; potency is read from the fitted curve at half-maximal effect.

Sequence of Ubiquitin carboxyl-terminal hydrolase 2 (Homo sapiens) (O75604 whole entry, looked up): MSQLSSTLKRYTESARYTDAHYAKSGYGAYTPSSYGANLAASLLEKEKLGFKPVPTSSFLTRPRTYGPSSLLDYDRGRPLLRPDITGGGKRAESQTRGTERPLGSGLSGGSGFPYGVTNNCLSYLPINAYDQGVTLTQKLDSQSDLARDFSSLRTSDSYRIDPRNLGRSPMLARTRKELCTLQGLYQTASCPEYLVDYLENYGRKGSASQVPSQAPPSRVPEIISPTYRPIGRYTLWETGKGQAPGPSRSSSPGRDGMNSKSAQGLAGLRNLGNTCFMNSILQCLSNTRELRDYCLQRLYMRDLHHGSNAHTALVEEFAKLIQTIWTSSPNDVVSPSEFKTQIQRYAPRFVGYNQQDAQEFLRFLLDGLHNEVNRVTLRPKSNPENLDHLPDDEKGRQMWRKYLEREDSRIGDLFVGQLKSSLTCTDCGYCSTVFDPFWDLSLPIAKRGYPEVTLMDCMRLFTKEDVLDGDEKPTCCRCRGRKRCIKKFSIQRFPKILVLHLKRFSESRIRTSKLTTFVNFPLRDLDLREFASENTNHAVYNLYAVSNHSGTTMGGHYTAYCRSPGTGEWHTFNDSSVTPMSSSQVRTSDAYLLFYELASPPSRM

Row | SMILES | activity change, negative = inhibition | Potency
1 | NC1=NC2(CCC(c3ccccc3)CC2)n2c(nc3ccccc32)N1 (stereo unspecified) | -18.1% | –
2 | CC(C)C(C(=O)O)N1C(=O)/C(=C/C=C/c2ccco2)SC1=S (stereo unspecified) | – | 5.01 µM (active)
3 | CCOC(=O)C(C)Sc1nnc(Cn2c(=O)sc3ccccc32)n1-c1ccccc1 (stereo unspecified) | -6.31% | –
4 | Nc1c(C(=O)Nc2ccc3c(c2)OCCO3)nnn1CCc1ccccc1 | 2.3% | –
5 | COCCN1Cc2cccc(C(=O)N3CCN(c4cc(C)ccc4C)CC3)c2C1=O | -4.98% | –
6 | COC(=O)c1cc2sc(Cl)cc2n1Cc1nc(-c2ccccc2)oc1C | 0.719% | –
7 | Cc1cc2c(c(=O)n1CC1CCCO1)C(c1ccco1)C(C#N)=C(N)O2 (stereo unspecified) | 0.369% | –
8 | COCc1cc(C)nc(SCC[N+](C)(C)CC(=O)Nc2cccc(C(F)(F)F)c2)c1C#N | -7.94% | –
9 | CC(C)N(C(=O)c1sc2cc([N+](=O)[O-])ccc2c1Cl)C(C)C | 9.71% | –
10 | O=C(CSc1nnc(SCc2ccccc2)s1)N/N=C/C=C/c1ccco1 | – | 6.31 µM (active)
11 | CCC(C)(C(=O)NC1CCCCC1)N(C(=O)C1CCC(=O)N1)c1ccccc1 (stereo unspecified) | -9.98% | –
12 | O=C(Nc1nc(-c2ccco2)c(-c2ccco2)s1)C1CC(=O)N(c2ccc3c(c2)OCCO3)C1 (stereo unspecified) | – | 2.51 µM (active)
13 | COC(=O)CCC(=O)Nc1sc2c(c1C#N)CCCC2 | -9.38% | –
14 | CCN1C(=O)CSc2ccc(C(=O)NC3CCCCC3)cc21 | 1.71% | –
15 | C=CCn1c(O)c(C(CC)=NCCN2CCOCC2)c(=O)[nH]c1=O | -2.11% | –
16 | Cc1ccc(S(=O)(=O)Nc2ccccc2C(=O)Nc2nc(-c3ccc(F)cc3)cs2)cc1 | – | 7.08 µM (active)
